The subject of test [1] is Plasmodium falciparum Sir2 (PF13_0152, Sir2A). The test is described as follows: Plasmodium falciparum Sir2A binding compounds – biochemical, small-molecule microarray, 635 nm fluorescence, primary screen (AID 1098).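 Note: score merges spot fluorescence intensity with its signal-to-noise ratio.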 To be noted: fluorescence 635 nm, higher = more signal.
A short description of test [2]: probe aDKK1 binding to arrayed compounds – biochemical, biotinylated probe, 635/667 nm fluorescence, primary screen (AID 1099).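 Note: score merges 667nm spot fluorescence with signal to noise across triplicate slides.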 To be noted: small-molecule microarray, higher = more signal.
Test [3] in a line: probe aCHRDL2 binding to arrayed compounds – biochemical, biotinylated probe, 635/667 nm fluorescence, primary screen (AID 1100). To be noted: small-molecule microarray, higher = more signal.
Test [4] is described as follows: change in splice reporter luminescence, either direction, cell-based, HEK293, spliceosome inhibition project, primary screen (AID 1101).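 Note: HEK293 cells carrying a splicing-competent luciferase reporter gene; test concentration not given here.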 To be noted: HEK293 splicing luciferase reporter, 24 h, higher = more signal, called active from +8 up or from −8 down. (In general: Reporter assays use an easily measured gene product as a stand-in for the process of interest.)
Test [5] deals with Fibroblast growth factor 10 (Homo sapiens) (UniProt O15520). The test is described as follows: compounds binding fibroblast growth factor 10 – biochemical, small-molecule microarray, 635 nm fluorescence, primary screen (AID 1102). To be noted: FGF10 binding, fluorescence 635 nm, higher = more signal.
Test [6] deals with glycogen synthase kinase-3 (GSK3A per assay name; protocol says GSK3B). As to the kind of experiment: compounds binding glycogen synthase kinase-3 – biochemical, small-molecule microarray, 635 nm fluorescence, GSK3A, primary screen (AID 1103). Note: the record names both GSK3A and GSK3B. To be noted: fluorescence 635 nm, higher = more signal.
Test [7] has as its target Epidermal growth factor receptor (Homo sapiens) (UniProt P00533). The test is described as follows: compounds binding epidermal growth factor receptor – biochemical, small-molecule microarray, 635 nm fluorescence, primary screen (AID 1104).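 Note: score merges 667 nm emission intensity with spot signal to noise over triplicate slides.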 To be noted: EGFR binding, higher = more signal.
The target of test [8] is Follistatin-related protein 3 (Homo sapiens) (UniProt O95633). As to the kind of experiment: compounds binding follistatin-related protein 3 – biochemical, small-molecule microarray, 635 nm fluorescence, primary screen (AID 1105).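 Note: score merges emission near 667 nm and signal to noise per printed spot across three slides.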 To be noted: FSTL3 binding, higher = more signal.
Test [9] has as its target Dickkopf-related protein 1 (Homo sapiens) (UniProt O94907). As to the kind of experiment: small molecules binding DKK1 protein – biochemical, small-molecule microarray, 635 nm fluorescence scan, primary screen (AID 1106).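 Note: score merges emission near 667 nm with signal to noise over three replicate slides.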 To be noted: higher = more signal.
Test [10] relates to Inhibin beta A chain (activin A). As to the kind of experiment: small molecules binding activin A – biochemical, small-molecule microarray, 635 nm fluorescence scan, primary screen (AID 1107).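 Note: mouse activin A protein probed at 4.33 µg/mL on printed slides; score merges bound-protein fluorescence near 667 nm with spot signal-to-noise.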 To be noted: INHBA, higher = more signal.
In test [11] the test system is Human papillomavirus type 1a protein E7 (residues 44-93). As to the kind of experiment: small molecules binding HPV E7 44-93 – biochemical, small-molecule microarray, residues 44-93, 635 nm fluorescence, primary screen (AID 1108).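 Note: E7 fragment applied at 1 µg/mL in TBST for 1 h at 4 C; score combines spot fluorescence with its signal to noise ratio.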 To be noted: fluorescence 635 nm, higher = more signal.
Test [12] in a line: hepatitis C replication reporter changes, two-sided – Huh7 cells, luciferase reporter, HCV replication inhibitor project, primary screen (AID 1109).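 Note: huh7 hepatoma cells harbouring a luciferase neomycin HCV replicon reporter; luciferase luminescence as measure of HCV replicon replication; test concentration not given here.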 To be noted: Huh7 HCV replicon luciferase reporter, 48 h; higher = more signal.
Test [13] has as its target Left-right determination factor 2 (Homo sapiens) (UniProt O00292). The test is described as follows: small molecules binding LEFTY2 protein – biochemical, small-molecule microarray, 635 nm fluorescence scan, primary screen (AID 1110). To be noted: higher = more signal.
In test [14] the target is Calmodulin-1 (Homo sapiens) (UniProt P0DP23). As to the kind of experiment: small molecules binding calmodulin-1 with EGTA – biochemical, small-molecule microarray, Cy5-labelled CALM1, profiling panel (AID 1111).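 Note: labelled calmodulin applied in Tris saline Tween buffer holding calcium plus EGTA and DTT.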 To be noted: Cy5-CALM1 binding fluorescence, higher = more signal.
For test [15] the target is unchanged. As to the kind of experiment: small molecules binding Ca-loaded calmodulin-1 – biochemical, small-molecule microarray, Cy5-labelled CALM1, plus calcium, artefact control for SMM control-protein annotation, profiling panel (AID 1112).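 Note: score merges spot fluorescence with signal to noise from triplicate slides.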 To be noted: Cy5-CALM1 binding fluorescence, higher = more signal.
Test [16] is described as follows: probe aWnt5a binding to arrayed compounds – biochemical, biotinylated probe, 635/667 nm fluorescence, primary screen (AID 1113).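 Note: score merges 667 nm fluorescence intensity with signal-to-noise per printed feature.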 To be noted: small-molecule microarray, higher = more signal.
A short description of test [17]: probe aShh binding to arrayed compounds – biochemical, biotinylated probe, 635/667 nm fluorescence, primary screen (AID 1114).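 Note: probe is biotin-labelled aShh protein from a stem cell growth factor screen; measures binding of labelled protein to compounds printed on the slide; score merges feature fluorescence at 667 nm with signal-to-noise.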 To be noted: small-molecule microarray, higher = more signal.
Test [18] in a line: probe aNog binding to arrayed compounds – biochemical, biotinylated probe, 635/667 nm fluorescence, primary screen (AID 1115).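 Note: probe is biotinylated aNog protein used at 0.15 µg/mL for 1 h at 4 C; z-score combines 667 nm fluorescence of each spot with its signal to noise.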 To be noted: small-molecule microarray, higher = more signal.
The target of test [19] is Torsin-1A-interacting protein 1 (Homo sapiens) (UniProt Q5JTV8). The test is described as follows: compound microarray binding of lysate hLAP1 – cell lysate, small-molecule microarray, COS7 lysate, 635/667 nm fluorescence, primary screen (AID 1116). To be noted: 635 nm fluorescence, higher = more signal.
Test [20] addresses Alpha-bungarotoxin (Bungarus multicinctus) (UniProt P60615). As to the kind of experiment: compounds binding labelled alpha-BTX control protein – biochemical, small-molecule microarray, Alexa647 label, 635/667 nm fluorescence, artefact control for SMM control protein annotation, profiling panel (AID 1117). To be noted: alpha-BTX-A647 binding fluorescence, higher = more signal.

Structures are written as SMILES. Calls of active or inactive are those of the source.

Chain of Alpha-bungarotoxin (Bungarus multicinctus) (P60615 whole entry, looked up): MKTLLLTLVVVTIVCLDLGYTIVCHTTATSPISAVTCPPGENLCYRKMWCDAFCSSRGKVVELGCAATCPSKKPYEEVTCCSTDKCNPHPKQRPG
Chain of Dickkopf-related protein 1 (Homo sapiens) (O94907 whole entry, looked up): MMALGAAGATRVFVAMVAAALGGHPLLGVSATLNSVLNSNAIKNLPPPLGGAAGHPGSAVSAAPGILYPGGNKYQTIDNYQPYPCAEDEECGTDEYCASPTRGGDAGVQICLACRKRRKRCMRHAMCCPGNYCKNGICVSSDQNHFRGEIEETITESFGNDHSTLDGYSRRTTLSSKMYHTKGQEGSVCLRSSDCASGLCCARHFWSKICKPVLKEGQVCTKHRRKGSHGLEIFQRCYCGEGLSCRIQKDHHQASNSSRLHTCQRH
Chain of Epidermal growth factor receptor (Homo sapiens) (P00533 whole entry, looked up): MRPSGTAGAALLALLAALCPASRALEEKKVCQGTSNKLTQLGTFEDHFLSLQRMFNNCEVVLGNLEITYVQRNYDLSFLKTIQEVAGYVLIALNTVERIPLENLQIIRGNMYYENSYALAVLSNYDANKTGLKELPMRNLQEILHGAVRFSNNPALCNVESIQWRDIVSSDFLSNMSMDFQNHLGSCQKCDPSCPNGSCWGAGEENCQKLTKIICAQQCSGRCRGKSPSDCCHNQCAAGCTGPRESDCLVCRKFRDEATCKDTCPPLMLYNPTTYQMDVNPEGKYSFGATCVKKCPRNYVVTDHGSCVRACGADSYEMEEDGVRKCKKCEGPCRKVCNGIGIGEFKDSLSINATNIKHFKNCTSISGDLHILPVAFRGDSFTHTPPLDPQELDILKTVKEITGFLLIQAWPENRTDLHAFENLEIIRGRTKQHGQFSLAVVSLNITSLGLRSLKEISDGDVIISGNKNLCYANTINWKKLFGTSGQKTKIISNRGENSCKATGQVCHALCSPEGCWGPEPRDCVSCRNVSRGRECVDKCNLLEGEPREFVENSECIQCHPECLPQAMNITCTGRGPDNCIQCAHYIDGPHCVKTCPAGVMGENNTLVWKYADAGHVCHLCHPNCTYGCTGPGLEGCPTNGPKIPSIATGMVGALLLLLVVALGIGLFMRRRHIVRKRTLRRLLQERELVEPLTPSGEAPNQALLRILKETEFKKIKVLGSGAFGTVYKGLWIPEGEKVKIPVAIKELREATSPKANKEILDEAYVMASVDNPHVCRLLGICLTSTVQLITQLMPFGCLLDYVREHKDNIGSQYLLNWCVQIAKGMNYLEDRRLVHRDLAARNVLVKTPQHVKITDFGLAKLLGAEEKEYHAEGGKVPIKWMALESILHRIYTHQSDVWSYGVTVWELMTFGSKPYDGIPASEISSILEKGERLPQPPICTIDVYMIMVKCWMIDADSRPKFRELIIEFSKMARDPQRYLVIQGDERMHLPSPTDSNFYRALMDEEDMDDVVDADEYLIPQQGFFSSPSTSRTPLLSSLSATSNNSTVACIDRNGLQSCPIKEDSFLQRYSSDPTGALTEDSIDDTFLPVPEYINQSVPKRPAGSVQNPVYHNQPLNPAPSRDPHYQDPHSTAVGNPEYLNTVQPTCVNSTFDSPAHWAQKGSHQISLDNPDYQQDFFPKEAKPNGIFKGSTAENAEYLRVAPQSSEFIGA
Chain of Follistatin-related protein 3 (Homo sapiens) (O95633 whole entry, looked up): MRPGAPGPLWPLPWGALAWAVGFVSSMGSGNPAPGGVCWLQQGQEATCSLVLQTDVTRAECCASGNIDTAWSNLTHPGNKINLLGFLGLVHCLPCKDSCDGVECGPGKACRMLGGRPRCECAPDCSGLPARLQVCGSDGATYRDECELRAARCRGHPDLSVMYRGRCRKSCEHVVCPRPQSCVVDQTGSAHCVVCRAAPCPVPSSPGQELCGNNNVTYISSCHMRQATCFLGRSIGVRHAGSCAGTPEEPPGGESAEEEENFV
Chain of Fibroblast growth factor 10 (Homo sapiens) (O15520 whole entry, looked up): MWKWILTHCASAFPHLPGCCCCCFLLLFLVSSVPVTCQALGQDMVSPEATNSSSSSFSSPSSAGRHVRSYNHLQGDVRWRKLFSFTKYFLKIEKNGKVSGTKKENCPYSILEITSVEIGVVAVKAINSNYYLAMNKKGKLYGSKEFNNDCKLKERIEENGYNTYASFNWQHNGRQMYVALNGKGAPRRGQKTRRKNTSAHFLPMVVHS
Chain of Torsin-1A-interacting protein 1 (Homo sapiens) (Q5JTV8 whole entry, looked up): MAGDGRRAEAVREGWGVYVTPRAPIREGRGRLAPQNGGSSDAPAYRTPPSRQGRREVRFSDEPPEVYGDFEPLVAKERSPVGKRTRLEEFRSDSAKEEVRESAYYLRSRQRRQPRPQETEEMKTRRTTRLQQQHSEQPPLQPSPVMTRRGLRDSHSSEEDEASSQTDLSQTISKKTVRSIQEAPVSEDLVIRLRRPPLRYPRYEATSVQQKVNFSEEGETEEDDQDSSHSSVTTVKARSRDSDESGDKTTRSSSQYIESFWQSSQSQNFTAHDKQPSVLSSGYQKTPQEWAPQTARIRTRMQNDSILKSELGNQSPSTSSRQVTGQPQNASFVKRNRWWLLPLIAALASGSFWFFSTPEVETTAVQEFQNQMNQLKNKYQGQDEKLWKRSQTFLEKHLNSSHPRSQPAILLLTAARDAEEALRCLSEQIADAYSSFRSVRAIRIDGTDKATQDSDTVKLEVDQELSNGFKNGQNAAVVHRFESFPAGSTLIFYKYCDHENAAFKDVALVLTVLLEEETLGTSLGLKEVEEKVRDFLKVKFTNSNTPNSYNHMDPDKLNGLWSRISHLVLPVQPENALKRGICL
Chain of Left-right determination factor 2 (Homo sapiens) (O00292 whole entry, looked up): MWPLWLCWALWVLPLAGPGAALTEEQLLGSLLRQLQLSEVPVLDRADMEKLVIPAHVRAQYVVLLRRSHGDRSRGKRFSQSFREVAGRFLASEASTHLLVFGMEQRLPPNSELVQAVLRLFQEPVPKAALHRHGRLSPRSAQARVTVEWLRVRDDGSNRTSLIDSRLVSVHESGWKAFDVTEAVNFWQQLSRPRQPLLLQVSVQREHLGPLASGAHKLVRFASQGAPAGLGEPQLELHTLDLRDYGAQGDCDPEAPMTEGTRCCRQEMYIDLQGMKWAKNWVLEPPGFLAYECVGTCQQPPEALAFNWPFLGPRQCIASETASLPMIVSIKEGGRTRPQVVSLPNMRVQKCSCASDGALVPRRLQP

As to `COC(=O)[C@@]1(Cc2ccc(OC)cc2)[C@@H]2[C@@H](CC(=O)[C@H]2CC(=O)C(=O)N(C)C)CN1C(=O)c1ccccc1`, the composite z-score in [1] amounted to 0.625; in test [2], 1.64; in test [3], 1.49; in test [5], 1.27; in [6], 1.18; in test [7], 0.638. Also, the composite z-score in test [8] was 1.17; in [9] it was -0.458; in [10], 0.18; in test [11] it was 1.42; in test [13], 0.243; in [14] it was 2.66. Moreover, the composite z-score in test [15] stood at 1.51; in test [16], 0.346; in test [17], 2.46; in test [18] it was 0.899; in test [19] it was 1.51; in [20], 1.67. Further, the z-score in test [4] is -1.53 (inactive); in test [12] it was -2.35.

`O=C1N(Cc2ccccc2)Cc2ccccc2C[C@@]12COC(c1ccc(OCCCO)cc1)=N2`: the composite z-score was 0.631 in test [1]; 1.02 in [2]; 1.27 in test [3]; 0.334 in test [5]; 1.27 in [6]; -0.622 in test [7]. Also, the composite z-score was 0.288 in [8]; 0.306 in test [9]; 1.4 in test [10]; 1.19 in test [11]; -0.0607 in test [13]; 0.273 in test [14]. The composite z-score in test [15] is 0.519; in [16], -0.043; in [17], 0.0287; in [18], 1.09; in test [19], 0.724; in test [20], 0.491. For the same compound, the results for the z-score in test [4] and in test [12] were 6.28 (inactive) and -3.52, respectively.

For `Cc1ccc(S[C@]2(C(=O)NC(C)C)CC(=O)N(Cc3ccccc3)[C@@H]2c2ccc(CO)cc2I)cc1`, the composite z-score in test [1] is 0.984; in test [2], 0.498; in test [3] it was 1.27; in test [5] it was -0.284; in test [6] it was -0.683; in test [7] it was -1.27. Moreover, the composite z-score is -0.911 in test [8]; -2.57 in [9]; 1.01 in test [10]; -0.0832 in test [11]; -1.13 in test [13]; 0.129 in [14]. The composite z-score is 0.454 in test [15]; -0.172 in test [16]; 0.0711 in test [17]; 0.813 in [18]; -0.426 in test [19]; -0.684 in test [20]. In addition, the results for the z-score in [4] and in test [12] were -0.328 (inactive) and -1.78, respectively.

Take `CCCCCCc1nc(Cc2cc(OC)c(OC)c(OC)c2)c(C)c2c1[Si](C(C)C)(C(C)C)OC2`: the composite z-score in test [1] is 0.197; in test [2] it was -0.1; in [3], -0.35; in [5], 0.261; in [6] it was 0.104; in test [7] it was -0.0718. Further, the composite z-score is 0.237 in test [8]; 0.163 in test [9]; 0.987 in test [10]; 0.495 in [11]; 0.0746 in [13]; -0.0235 in [14]. Further, the composite z-score was -0.128 in test [15]; -0.0721 in [16]; 0.14 in test [17]; -0.0587 in [18]; 0.18 in test [19]; -0.101 in [20]. Also, the z-score in test [4] was -2.3 (inactive); in test [12], -0.715.

Consider `COC(=O)[C@@]1(Cc2ccc(F)cc2)[C@H]2c3cc(C(=O)N4CCCC4)n(CCc4c[nH]c5cc(F)ccc45)c3C[C@H]2CN1C(=O)c1ccccc1`, for which the composite z-score in test [1] came out at 1.05; in [2], 0.593; in test [3] it was 0.852; in test [5], 1.14; in test [6], 1.32; in test [7], 0.146. In addition, the composite z-score was 1.25 in test [8]; 0.736 in test [9]; 1.09 in test [10]; 1.41 in test [11]; 0.119 in [13]; 1.91 in test [14]. Further, the composite z-score in [15] is 1.2; in [16], 0.562; in test [17] it was 0.472; in test [18] it was -0.615; in test [19], -0.291; in [20], 0.841. The z-score in [4] was -0.685 (inactive); in test [12], -1.62.

For `COC(=O)[C@@]1(Cc2ccc(F)cc2)[C@H]2c3cc(C(=O)N4CCCC4)n(Cc4ccc(OC(F)(F)F)cc4)c3C[C@H]2CN1C(=O)c1ccccc1`, the composite z-score in [1] was 0.776; in test [2], 0.142; in [3] it was 0.548; in [5], -0.135; in test [6], -0.141; in test [7], -0.564. Moreover, the composite z-score in [8] was -1.03; in test [9], -0.559; in [10] it was 0.602; in test [11], 0.118; in [13], -0.763; in test [14], 0.028. Also, the composite z-score was 0.336 in test [15]; 0.164 in test [16]; 0.265 in test [17]; 1.17 in test [18]; 0.383 in [19]; -0.272 in [20]. Further, the z-score in [4] was 1.08 (inactive); in test [12], 0.234.

Turning to `O=C1C2C=CC(C(O)C(c3ccccc3)c3ccccc3)N(Nc3ccccc3F)C2C(=O)N1c1ccccc1` (stereo not given), the composite z-score in [1] was 0.802; in [2] it was 0.632; in [3] it was 0.786; in [5], 1.38; in test [6], 1.32; in test [7] it was 0.292. Moreover, the composite z-score turned out to be 1.39 in test [8]; 0.0465 in test [9]; 0.875 in [10]; 1.45 in test [11]; 0.407 in test [13]; 1.04 in [14]. In addition, the composite z-score in [15] is 0.713; in [16], 0.0182; in test [17] it was 0.108; in [18], 0.686; in [19] it was 0.855; in [20] it was 0.451. In addition, the values for the z-score in [4] and in test [12] were 0.34 (inactive) and -0.942, respectively.

As to `CCCCC=C[C@@H](NC(=O)C(C)(C)C)c1ccccc1`, the composite z-score is 0.641 in test [1]; 0.715 in [2]; 0.609 in test [3]; 0.548 in test [5]; 1.25 in test [6]; 0.357 in [7]. In addition, the composite z-score in test [8] is 0.508; in test [9], 0.15; in test [10], 0.173; in test [11], 1.28; in [13] it was 0.466; in test [14], 0.815. Also, the composite z-score in test [15] was 0.113; in test [16] it was 0.0357; in test [17] it was 0.54; in test [18], 0.863; in [19], -0.334; in test [20], 0.82. In addition, the z-score in test [4] is 0.41 (inactive); in [12], -3.07.
